Measured values published in PubChem BioAssay AID1159580 (chemical genetic matrix, 2015).
Where “and” joins values, the source holds several entries; their conditions need not be identical. Equal entries are not always repeated. The whole screen tested about 5,500 compounds, of which about 2,000 (36%) were called active. Inconclusive results (about 18%) are left out. Rule as the data show it: active = normalized growth mostly below about 0.91 (no sharp cut-off); inconclusive = no clear call, values can overlap the other calls; inactive = mostly above about 0.92. The list shows a part of the results.

Assay: chemical genetic growth profiling, strain panel (AID 1159580);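 also: tested at 20 µM; growth read once vehicle control cultures reached saturation at 30 °C; 1 = growth at the plate median or of vehicle wells; lower values mean less growth of the strain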
Conditions: growth OD

Measured: normalized growth

c1ccc2c(c1)cc1ccc3cccc4ccc2c1c34
inactive: S. cerevisiae deletion strains, locus YAL013W, strain DEP1, hits give low values 1.03 | S. cerevisiae deletion strains, locus YBR021W, strain FUR4, hits give low values 1.05 | S. cerevisiae deletion strains, locus YBR229C, strain ROT2, hits give low values 1.02 | S. cerevisiae deletion strains, locus YCL029C, strain bik1, hits give low values 0.995 | S. cerevisiae deletion strains, locus YDL035C, strain GPR1, hits give low values 1.03 | S. cerevisiae deletion strains, locus YDL074C, strain BRE1, hits give low values 1.06 | S. cerevisiae deletion strains, locus YDL101C, strain DUN1, hits give low values 1.03 | S. cerevisiae deletion strains, locus YDL134C, strain PPH21, hits give low values 1.02 | S. cerevisiae deletion strains, locus YDL185W, strain tfp1, hits give low values 0.995 | S. cerevisiae deletion strains, locus YDL192W, strain arf1, hits give low values 0.994 | S. cerevisiae deletion strains, locus YDR101C, strain arx1, hits give low values 0.995 | S. cerevisiae deletion strains, locus YDR150W, strain NUM1, hits give low values 1.02 | S. cerevisiae deletion strains, locus YDR162C, strain NBP2, hits give low values 1.03 | S. cerevisiae deletion strains, locus YDR318W, strain mcm21, hits give low values 0.996 | S. cerevisiae deletion strains, locus YDR388W, hits give low values 0.988 | S. cerevisiae deletion strains, locus YDR502C, strain sam2, hits give low values 1.02 | S. cerevisiae deletion strains, locus YEL061C, strain CIN8, hits give low values 1.02 | S. cerevisiae deletion strains, locus YER110C, hits give low values 0.981 | S. cerevisiae deletion strains, locus YER155C, strain BEM2, hits give low values 1.01 | S. cerevisiae deletion strains, locus YER167W, strain BCK2, hits give low values 1.03 | S. cerevisiae deletion strains, locus YGL078C, strain dbp3, hits give low values 0.988 | S. cerevisiae deletion strains, locus YGL086W, strain mad1, hits give low values 0.993 | S. cerevisiae deletion strains, locus YGL248W, strain PDE1, hits give low values 1.02 | S. cerevisiae deletion strains, locus YGR078C, strain PAC10, hits give low values 1.03 | S. cerevisiae deletion strains, locus YGR135W, strain pre9, hits give low values 1.01 | S. cerevisiae deletion strains, locus YGR229C, strain SMI1, hits give low values 1.05 | S. cerevisiae deletion strains, locus YGR252W, strain gcn5, hits give low values 1 | S. cerevisiae deletion strains, locus YHR030C, strain SLT2, hits give low values 1.01 and 0.927 | S. cerevisiae deletion strains, locus YHR079C, strain IRE1 (second series), hits give low values 0.982 | S. cerevisiae deletion strains, locus YHR079C, strain IRE1, hits give low values 0.988 | S. cerevisiae deletion strains, locus YHR094C, strain hxt1, hits give low values 0.993 | S. cerevisiae deletion strains, locus YHR129C, strain ARP1, hits give low values 1.02 | S. cerevisiae deletion strains, locus YHR200W, strain rpn10, hits give low values 0.998 | S. cerevisiae deletion strains, locus YIL066C, strain RNR3, hits give low values 1.02 | S. cerevisiae deletion strains, locus YIL073C, strain SPO22, hits give low values 1.02 | S. cerevisiae deletion strains, locus YIL125W, strain kgd1, hits give low values 1.01 | S. cerevisiae deletion strains, locus YIR030C, strain dcg1, hits give low values 0.991 | S. cerevisiae deletion strains, locus YJL095W, strain BCK1, hits give low values 1.05 and 0.943 | S. cerevisiae deletion strains, locus YJL134W, strain LCB3, hits give low values 1.01 | S. cerevisiae deletion strains, locus YJL168C, strain set2, hits give low values 0.989 | S. cerevisiae deletion strains, locus YJL187C, strain SWE1 (second series), hits give low values 1.03 | S. cerevisiae deletion strains, locus YJR043C, strain POL32, hits give low values 1.06 | S. cerevisiae deletion strains, locus YJR066W, strain TOR1, hits give low values 0.903 | S. cerevisiae deletion strains, locus YJR075W, strain HOC1, hits give low values 1.02 | S. cerevisiae deletion strains, locus YKL009W, strain mrt4, hits give low values 0.994 | S. cerevisiae deletion strains, locus YKL068W, hits give low values 1 | S. cerevisiae deletion strains, locus YKL085W, strain MDH1 (second series), hits give low values 1.01 | S. cerevisiae deletion strains, locus YKL085W, strain MDH1, hits give low values 1.01 | S. cerevisiae deletion strains, locus YKL190W, strain CNB1, hits give low values 1.01 | S. cerevisiae deletion strains, locus YKR001C, strain vps1, hits give low values 0.994 | S. cerevisiae deletion strains, locus YLR039C, strain RIC1, hits give low values 1.02 | S. cerevisiae deletion strains, locus YLR058C, strain SHM2, hits give low values 1.02 | S. cerevisiae deletion strains, locus YLR102C, strain apc9, hits give low values 0.99 | S. cerevisiae deletion strains, locus YLR113W, strain HOG1, hits give low values 0.961 | S. cerevisiae deletion strains, locus YLR262C, strain YPT6, hits give low values 1.04 | S. cerevisiae deletion strains, locus YLR268W, strain sec22, hits give low values 1.01 | S. cerevisiae deletion strains, locus YLR330W, strain CHS5, hits give low values 1.01 | S. cerevisiae deletion strains, locus YLR342W, strain FKS1 (second series), hits give low values 1.01 | S. cerevisiae deletion strains, locus YLR371W, strain rom2, hits give low values 0.994 | S. cerevisiae deletion strains, locus YLR418C, strain cdc73, hits give low values 1.03 | S. cerevisiae deletion strains, locus YML016C, strain PPZ1, hits give low values 1.02 | S. cerevisiae deletion strains, locus YML032C, strain rad52, hits give low values 0.996 | S. cerevisiae deletion strains, locus YML124C, strain tub3, hits give low values 0.996 | S. cerevisiae deletion strains, locus YMR078C, strain ctf18, hits give low values 1.01 | S. cerevisiae deletion strains, locus YMR223W, strain ubp8, hits give low values 1.01 | S. cerevisiae deletion strains, locus YMR263W, strain SAP30, hits give low values 1.03 | S. cerevisiae deletion strains, locus YMR307W, strain GAS1, hits give low values 1.02 | S. cerevisiae deletion strains, locus YNL067W, strain RPL9B, hits give low values 1.04 | S. cerevisiae deletion strains, locus YNL128W, strain TEP1, hits give low values 1.04 | S. cerevisiae deletion strains, locus YNL153C, strain GIM3, hits give low values 1.02 | S. cerevisiae deletion strains, locus YNL183C, strain NPR1, hits give low values 0.884 | S. cerevisiae deletion strains, locus YNL233W, strain BNI4, hits give low values 1.03 | S. cerevisiae deletion strains, locus YNL250W, strain rad50, hits give low values 0.998 | S. cerevisiae deletion strains, locus YNL271C, strain bni1, hits give low values 1 | S. cerevisiae deletion strains, locus YNL298W, strain CLA4, hits give low values 1.01 | S. cerevisiae deletion strains, locus YNL307C, strain MCK1, hits give low values 0.993 | S. cerevisiae deletion strains, locus YNL322C, strain KRE1, hits give low values 1.02 | S. cerevisiae deletion strains, locus YNR052C, strain pop2, hits give low values 0.982 | S. cerevisiae deletion strains, locus YOL006C, strain TOP1, hits give low values 1.04 | S. cerevisiae deletion strains, locus YOL012C, strain htz1 0.939 | S. cerevisiae deletion strains, locus YOL147C, strain pex11, hits give low values 0.992 | S. cerevisiae deletion strains, locus YOR061W, strain CKA2, hits give low values 1.01 | S. cerevisiae deletion strains, locus YOR069W, strain VPS5, hits give low values 1.04 | S. cerevisiae deletion strains, locus YOR136W, strain idh2, hits give low values 0.99 | S. cerevisiae deletion strains, locus YOR144C, strain elg1, hits give low values 0.989 | S. cerevisiae deletion strains, locus YOR184W, strain ser1, hits give low values 1.01 | S. cerevisiae deletion strains, locus YOR231W, strain MKK1, hits give low values 0.979 | S. cerevisiae deletion strains, locus YOR316C, strain cot1, hits give low values 0.992 | S. cerevisiae deletion strains, locus YPL055C, strain LGE1, hits give low values 1.08 | S. cerevisiae deletion strains, locus YPL241C, strain CIN2, hits give low values 1.03 | S. cerevisiae deletion strains, locus YPL256C, strain CLN2, hits give low values 0.996 | S. cerevisiae deletion strains, locus YPR119W, strain clb2, hits give low values 0.983 | S. cerevisiae deletion strains, locus YPR141C, strain kar3, hits give low values 1 | S. cerevisiae deletion strains, locus YPR163C, strain tif3, hits give low values 0.995 | S. cerevisiae deletion strains, locus YPR167C, strain met16, hits give low values 1 | S. cerevisiae deletion strains, strain wtn01, hits give low values 1.01 | S. cerevisiae strains, strain wild type, hits give low values 1.01
